Test systems include T-47D breast; BT-549 breast; MDA-MB-435 melanoma; SW-620 colon; MCF7 breast; HCT-116 colon; HCC-2998 colon; KM12 colon.
Assay in all cases: NCI-60 one-dose screen, 48 h (100 = growth as untreated, 0 = no growth, -100 = all killed)
Common to all, as to details: 10 µM unless noted

About 83,000 compounds went through this panel and 20% of them were active in at least one assay; those are over-represented in the sample as a whole.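 A percent growth of 40 corresponds to 60% growth inhibition; 0 means no net growth; -100 means all cells died. Active threshold: below 10.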 Unmarked numbers belong to inactive results. The source made the active and inactive calls.

Consider `CSc1cccc([N+](=O)[O-])c1`, for which the growth is 90.1% in the experiment with T-47D breast; 104% with BT-549 breast; 100% with MDA-MB-435 melanoma; 108% in the experiment with SW-620 colon; 108% with MCF7 breast; 100% with HCT-116 colon. Also, the growth in the experiment with HCC-2998 colon was 108%; in the experiment with KM12 colon it was 113%.

`CC1(C)CC[C@]2(C(=O)O)CC[C@]3(C)C(=CC[C@@H]4[C@@]5(C)C/C(=C/c6ccco6)C(=O)C(C)(C)[C@@H]5CC[C@]43C)[C@@H]2C1`: the growth with T-47D breast was -0.554% [100 µM] (active); in the experiment on BT-549 breast it was -27.2% [100 µM] (active); in the experiment with MDA-MB-435 melanoma, -70.6% [100 µM] (active); in the experiment with SW-620 colon, -32.8% [100 µM] (active); in the experiment on MCF7 breast, -8.44% [100 µM] (active); in the experiment with HCT-116 colon it was -71.8% [100 µM] (active). In addition, the growth in the experiment with HCC-2998 colon is -58.1% [100 µM] (active); with KM12 colon, -65.9% [100 µM] (active).

As for `CCOc1cccc2c(NC(C)CCCN(CC)CC)c(C)cnc12` (configuration not stated), the growth in the experiment with T-47D breast was 115%; in the experiment with BT-549 breast, 99.8%; with MDA-MB-435 melanoma, 101%; with SW-620 colon, 96.6%; with MCF7 breast it was 97.7%; in the experiment with HCT-116 colon, 93.4%. The figures for the growth in the experiment with HCC-2998 colon and in the experiment with KM12 colon were 115% and 99.1%, respectively.

On to `CCCCCCCCCCCCCC[n+]1cccc(C(N)=O)c1`, for which the growth in the experiment on T-47D breast is 49.8%; in the experiment with BT-549 breast, -49.9% (active); with MDA-MB-435 melanoma it was -36.5% (active); in the experiment with SW-620 colon, 0.686% (active); in the experiment on MCF7 breast, 39.4%; in the experiment with HCT-116 colon, 20.8%. For the same molecule, the growth was -51.8% (active) in the experiment on HCC-2998 colon and -87.1% (active) in the experiment on KM12 colon.

With `CCCCNC(=O)NS(=O)(=O)Cc1ccccc1`, the growth in the experiment with T-47D breast is 113%; in the experiment on BT-549 breast it was 104%; with MDA-MB-435 melanoma it was 116%; in the experiment with SW-620 colon, 108%; in the experiment on MCF7 breast, 96.6%; in the experiment with HCT-116 colon, 112%. For the same molecule, the growth is 110% with HCC-2998 colon and 109% with KM12 colon.

`CCCCCCCCCCCCNC(=S)N/N=C/c1ccccc1O`: the growth was 42.2% in the experiment with T-47D breast; 108% with BT-549 breast; 80.5% in the experiment with MDA-MB-435 melanoma; 91.8% in the experiment with SW-620 colon; 51% in the experiment on MCF7 breast; 62.2% in the experiment with HCT-116 colon. Further, the results for the growth in the experiment on HCC-2998 colon and in the experiment with KM12 colon were 78.2% and 68.8%, respectively.

Turning to `CCOC(=O)C1=C(C(=O)c2ccc(Br)cc2)C(c2ccc(Br)cc2)NC(=S)N1` (configuration not stated), the growth was 94.5% in the experiment with T-47D breast; 101% in the experiment on BT-549 breast; 107% in the experiment with MDA-MB-435 melanoma; 101% with SW-620 colon; 102% with MCF7 breast; 89.8% in the experiment on HCT-116 colon. In addition, the growth in the experiment on HCC-2998 colon was 106%; in the experiment with KM12 colon it was 97.5%.

For the molecule `CO[C@H]1CC[C@@]2(C)C(=CC[C@H]3[C@@H]4C[C@H](O)C[C@@]4(C)CC[C@@H]32)C1`, the growth is 54% in the experiment with T-47D breast; 79.5% in the experiment with BT-549 breast; -16.9% (active) with MDA-MB-435 melanoma; 28.8% with SW-620 colon; 25.7% in the experiment on MCF7 breast; 29.2% with HCT-116 colon. The growth is 68.4% with HCC-2998 colon and 35.7% in the experiment with KM12 colon.

For `COc1ccc(C2CC(c3ccc4ccccc4c3)=NN2c2nc(O)c(C3=c4cc(OC)ccc4=NC3=O)s2)cc1` (configuration not stated), the growth is -72.7% (active) with T-47D breast; -19.8% (active) with BT-549 breast; -59.5% (active) in the experiment on MDA-MB-435 melanoma; -42% (active) with SW-620 colon; -29.4% (active) in the experiment on MCF7 breast; -64.5% (active) in the experiment with HCT-116 colon. Besides, the growth is -70.4% (active) with HCC-2998 colon and -70.3% (active) with KM12 colon.

As to `C=C(C)[C@@H]1CC[C@]2(C)[C@H](CC[C@@H]3[C@@H]([C@@](C)(O)CCC=C(C)C)CC[C@]32C)[C@@]1(C)CCC(=O)N1CCN(C)CC1`, the growth in the experiment on T-47D breast is -42.9% [100 µM] (active); in the experiment with BT-549 breast, -84% [100 µM] (active); in the experiment with MDA-MB-435 melanoma, -82.6% [100 µM] (active); with SW-620 colon it was -75% [100 µM] (active); with MCF7 breast, -65.9% [100 µM] (active); in the experiment on HCT-116 colon it was -85.7% [100 µM] (active). Further, the growth in the experiment on HCC-2998 colon is -91.9% [100 µM] (active); with KM12 colon, -83% [100 µM] (active).

As to `CN(C)c1ccc(-c2ccc(-c3ccc(C(=N)N)cc3)s2)cc1`, the growth was -50.8% (active) in the experiment with T-47D breast; 96.2% in the experiment on BT-549 breast; -77.6% (active) with MDA-MB-435 melanoma; -54.9% (active) in the experiment with SW-620 colon; -55.3% (active) with MCF7 breast; -45.3% (active) in the experiment with HCT-116 colon. Besides, the growth with HCC-2998 colon is -74.2% (active); in the experiment on KM12 colon it was -73% (active).

In the case of `O=C(O)c1cc([N+](=O)[O-])ccc1Br`, the growth in the experiment on T-47D breast is 101%; with BT-549 breast it was 91.5%; in the experiment on MDA-MB-435 melanoma, 98.5%; in the experiment with SW-620 colon, 104%; in the experiment on MCF7 breast, 95.8%; with HCT-116 colon it was 99.5%. Besides, the growth is 104% in the experiment with HCC-2998 colon and 101% in the experiment with KM12 colon.

Take `C=C(C)[C@@H]1CC[C@]2(C(=O)NCCNCCNC(=O)OC(C)(C)C)CC[C@]3(C)[C@H](CC[C@@H]4[C@@]5(C)CCC(=O)C(C)(C)[C@@H]5CC[C@]43C)[C@@H]12`: the growth with T-47D breast is 28% [100 µM]; with BT-549 breast, 54.2% [100 µM]; in the experiment on MDA-MB-435 melanoma, 36.8% [100 µM]; with SW-620 colon it was 28.8% [100 µM]; in the experiment on MCF7 breast, 22.2% [100 µM]; in the experiment with HCT-116 colon, 17.5% [100 µM]. Besides, the growth in the experiment with HCC-2998 colon was 60.5% [100 µM]; in the experiment with KM12 colon, 34.3% [100 µM].

For `CC(=O)Nc1ccc(C=Nc2ccc3ccccc3c2)cc1`, the growth is 108% in the experiment with T-47D breast; 102% with BT-549 breast; 112% in the experiment with MDA-MB-435 melanoma; 106% with SW-620 colon; 92.3% in the experiment with MCF7 breast; 101% with HCT-116 colon. Besides, the growth was 92.1% in the experiment with HCC-2998 colon and 108% in the experiment on KM12 colon.

(Values after PubChem BioAssay (NCI).)
